The nature of this experiment: HepG2 cell viability effects, profiling panel, calcein-AM fluorescence, 48 h, basal (AID 1164). Further: test concentration not given here. The conditions noted are these: higher = more signal.
Regarding `Cc1ccc(S(=O)(=O)N2[C@@H](c3ccccc3)C(C(=O)O)=C[C@H]2C(C)(C)C)cc1`, the z-score was -0.558.
For the molecule `C=C1C(=O)C=C2CN(C(=O)c3ccccc3)[C@@](Cc3ccc(F)cc3)(C(=O)OC)[C@@H]12`, the z-score is -5.62.
For the molecule `COC(=O)[C@@]1(Cc2ccc(F)cc2)[C@H]2c3cc(C(=O)N4CCCC4)n(CCc4c[nH]c5cc(F)ccc45)c3C[C@H]2CN1C(=O)c1ccccc1`, the z-score is 0.194.
The value for `CCCCN1CC=CC23O[C@@H]4C=CCCOC(=O)C4[C@H]2C(=O)N(CCO)[C@@H]3C1=O` (stereo not given in full) was -2.09; that for `Cc1ccc(S[C@]2(C(=O)NC3CC3)CC(=O)N(C3Cc4ccccc4C3)[C@@H]2c2ccc(CO)cc2I)cc1` was 0.193.
Regarding `C=CCOC(=O)[C@H]1[C@@H]2C(=O)O[C@@H](c3ccccc3)[C@@H](c3ccccc3)N2[C@@H](c2ccc(OCCOC(=O)[C@H]3C[C@H]4C(=O)NCC(=O)N4[C@H]3c3cccc(OCCO)c3)cc2)[C@]12C(=O)Nc1ccc(I)cc12`, the z-score was 0.902.
For the molecule `CC1(C)OB(/C=C\CC(OC(=O)c2ccncc2)c2ccccc2)OC1(C)C` (stereo not given), the z-score was -0.691.
To `CC[C@@H](O[Si](C#C[Si](C(C)C)(C(C)C)C(C)C)(C(C)C)C(C)C)c1cn([C@H](CO)Cc2ccccc2)nn1` belongs 0.928.
To `C=C[C@H](OC)[C@@H](O)c1ccc(OC)c(O)c1` belongs 1.69.
As for `CC(C)(C)OC(=O)CC[C@@]1(C(N)=O)N=C(c2ccc(OCCCO)cc2)O[C@@H]1c1ccccc1CN=[N+]=[N-]`, the z-score was 0.886.
As for `COCCOC(=O)N1C(=O)[C@@]2(c3cc(C#CCNC(N)=O)ccc31)[C@H](c1ccc(O)cc1)N1[C@H](c3ccccc3)[C@H](c3ccccc3)OC(=O)[C@H]1[C@@H]2C(=O)N1CCc2cc(OC)c(OC)cc2C1`, the z-score is -0.281.
In the case of `COc1cc2c(cc1O)C(C)N(Cc1sc3ccccc3c1Cl)CC2` (stereo not given), the z-score was -0.0238.
To `COCCOC(=O)N1C(=O)[C@@]2(c3cc(C#CCC(C(=O)OC)C(=O)OC)ccc31)[C@H](C(N)=O)[C@H]1C(=O)O[C@H](c3ccccc3)[C@H](c3ccccc3)N1[C@@H]2c1ccccc1OCCO` belongs 0.645.
Turning to `C[C@H]1C2[C@H](Cc3ccccc3)NC(=O)[C@]23C(=O)N[C@@H](Cc2ccccc2)C(=O)N2CCC[C@H]2C(=O)NC/C=C/CC/C=C/C3[C@@H]2O[C@]12C` (stereo not given in full), the z-score is -0.512.
Consider `C[C@@]1([C@@H](NS(=O)(=O)c2cccc3cccnc23)c2ccc(-c3ccccc3)cc2)C[C@H]1C1CCCCC1`, for which the z-score is -1.04.
To `COc1ccc(CCNC(=O)[C@@H]2c3ccccc3C(=O)N(Cc3cc(F)cc(C(F)(F)F)c3)[C@H]2c2ccc(CO)cc2)cc1` belongs 0.492.
Take `C=CC[C@H](O)c1ccc(O)c(F)c1`: the z-score was -0.821.
The value for `CC(C)N1CC=CC23O[C@@H]4/C=C\CCCOC(=O)C4[C@H]2C(=O)N(C(C)CO)[C@@H]3C1=O` (stereo not given in full) was -0.145; that for `C=CCOC(=O)[C@@H]1[C@H]2C(=O)O[C@H](c3ccccc3)[C@H](c3ccccc3)N2[C@H](c2ccc(OCCOC(=O)[C@H]3C[C@H]4C(=O)N[C@@H](CCCCN(C)C)C(=O)N4[C@H]3c3cccc(OCCO)c3)cc2)[C@@]12C(=O)Nc1ccccc12` was -0.113; that for `COCCOC(=O)N1C(=O)[C@@]2(c3cc(C#CC4=CCCCC4)ccc31)[C@H](C(=O)N1CCCCCCC1)[C@H]1C(=O)O[C@H](c3ccccc3)[C@H](c3ccccc3)N1[C@@H]2c1ccccc1OCCO` was -0.107.
On to `CCCCCN1CC=CC23O[C@@H]4/C=C\CCCOC(=O)C4[C@H]2C(=O)N(CCO)[C@@H]3C1=O` (stereo not given in full), for which the z-score was 0.0134.
The value for `CC(C)N1C(=O)[C@@]2(Cc3ccccc31)c1ccccc1C(=O)N(Cc1ccccc1)[C@H]2c1ccc(CO)cc1` was -0.112; that for `C=C(CC1([C@@H](NP(=O)(c2ccccc2)c2ccccc2)[C@H]2C[C@@H]2CCCC)CC1)c1cccc(OC)c1` was -0.96; that for `CC[C@@H](O[Si](C#C[Si](C(C)C)(C(C)C)C(C)C)(C(C)C)C(C)C)c1cn(Cc2cccc(Cl)c2)nn1` was 0.0222.
To `COCCCNC(=O)[C@]1(Cc2ccccc2CN=[N+]=[N-])N=C(c2ccc(OCCCO)cc2)O[C@@H]1c1ccccc1N=[N+]=[N-]` belongs -0.576; to `COc1ccc([Si](C)(C)[C@H]2[C@H](CC(=O)N(CCO)Cc3ccccc3)O[C@@]3(C(=O)N(Cc4cccc(N5CCCCC5=O)c4)c4ccccc43)[C@@H]2C)cc1`, -1.16.
With `C=C(/C=C\CNS(=O)(=O)c1ccc(C)cc1)[C@H](O)[C@H]1CCCN1S(=O)(=O)c1ccccc1[N+](=O)[O-]`, the z-score is -1.3.
Take `[N-]=[N+]=NCc1ccccc1[C@H]1OC(c2ccc(OCCCO)cc2)=N[C@@]1(Cc1ccccc1N=[N+]=[N-])C(N)=O`: the z-score was -0.18.
`C=CCN1C(=O)[C@@]2(O[C@@H](CCO)[C@H]([Si](C)(C)c3ccc(OC)cc3)[C@H]2C)c2cc(N3CCCCC3=O)ccc21`: the z-score is -4.51.
To `Cc1ccc(S[C@]2(C(=O)NCc3ccccc3)CC(=O)N(Cc3ccccc3C(F)(F)F)[C@@H]2c2ccc(CO)cc2I)cc1` belongs 0.024; to `C=C[C@H](C)[C@@H](OC(=O)Nc1ccc(SC)cc1)c1ccc(OCCO)cc1`, -0.232; to `CN(C)C(=O)[C@]1(CCS(=O)(=O)c2ccccc2)N=C(c2ccc(OCCCO)cc2)O[C@@H]1c1ccccc1CN=[N+]=[N-]`, 0.589.
To `COC(=O)[C@]1(Cc2ccccc2N=[N+]=[N-])N=C(c2ccc(OCCCO)cc2)O[C@@H]1c1ccccc1CN=[N+]=[N-]` belongs -5.59.
To `COc1cccc(C)c1NC(=O)O[C@H]1[C@H](OC(=O)Nc2ccccc2)[C@@H](OC(=O)Nc2ccccc2)[C@@H](OC)O[C@@H]1CO` belongs -1.9; to `COCCCNC(=O)[C@@]1(c2ccc([N+](=O)[O-])cc2)CC(=O)N(C2CCCCC2)[C@@H]1c1ccc(CO)cc1I`, 0.857.

(Values after PubChem BioAssay.)
